Source: PubChem
Mtb bLac sens = beta-lactam sensitization of Mtb H37Rv; hit rate 0.27% among 330,000; inhibition, % at 25 µM; M. tuberculosis H37Rv growth with meropenem, percent inhibition; call rule not given here;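 also: growth measured after seven days incubation then overnight dye step; 0% = bacteria only wells and 100% = bacteria with antibiotic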
GDH-TPI inh = inhibits GDH-TPI coupling enzymes, artifact for Mtb FBA screen | GDH-TPI coupled enzyme counterscreen, NADH absorbance | inhibition, % at 4.8 µM | hit rate 1.2% among 360,000 | AID 588335;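 also: 0% = DMSO wells and 100% = wells lacking the enzyme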
FBA Mtb inh = inhibitors of M. tuberculosis fructose-bisphosphate aldolase; purified M. tuberculosis FBA, fluorescence read-out; hit rate 2.3% among 360,000; AID 588726; inhibition, % at 1 µM; in the data active = inhibition above about 27%;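 also: 0% = vehicle and 100% = reference inhibitor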
Target sequence (P9WQA3 whole entry, looked up): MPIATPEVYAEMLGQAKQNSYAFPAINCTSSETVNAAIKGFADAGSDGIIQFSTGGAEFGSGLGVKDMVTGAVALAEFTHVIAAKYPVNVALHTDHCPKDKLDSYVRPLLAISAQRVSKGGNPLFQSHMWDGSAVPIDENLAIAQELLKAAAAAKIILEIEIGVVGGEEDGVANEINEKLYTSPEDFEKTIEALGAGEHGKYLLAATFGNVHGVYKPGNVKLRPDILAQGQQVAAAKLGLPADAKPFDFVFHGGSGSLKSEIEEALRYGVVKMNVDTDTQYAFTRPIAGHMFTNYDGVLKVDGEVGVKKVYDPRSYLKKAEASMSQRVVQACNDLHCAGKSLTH
RecA splice inh = blocks M. tuberculosis RecA intein splicing. P9WHJ3. cell-free RecA intein splicing, fluorescence. inhibition, % (test concentration not listed). hit rate 0.75% among 290,000; in the data active = inhibition above about 30%;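 also: 0% = vehicle wells and 100% = reference inhibitor control wells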
CCHFV vOTU inh = CCHFV vOTU protease inhibition; Pep-AMC fluorescence; inhibition, % at 11.5 µM; hit rate 0.55% among 370,000; AID 651958; also: 0% = vehicle wells with enzyme and 100% = no enzyme wells
Active calls of the source: *; i = inactive; nt = no result shown; + = active, no number. Most compounds without a hit are left out; they make up all but 4.2% or so of the library. Rule as the data show it, unless noted: active = inhibition above about 30%; inactive = the rest.

SMILES | Mtb bLac sens | GDH-TPI inh | FBA Mtb inh | RecA splice inh | CCHFV vOTU inh
C[C@H]1COc2cc(Br)ccc2S(=O)(=O)N1Cc1cn(CCC2OCCCO2)nn1 | nt | nt | nt | nt | -4
COc1ccc(/C=C/C(=O)Nc2ccc(S(=O)(=O)Nc3onc(C)c3C)cc2)cc1OC | -2 | 37* | 0 | -3 | 5
COc1ccc(Cn2ccc3ccc(-c4ccc5ccn(C(=O)c6ccccc6)c5c4)cc32)cc1 | nt | nt | nt | nt | -8
COC(=O)[C@]1(CC(C)C)N[C@H](c2ccc(-c3ccc(OC)cc3)cc2)[C@@H]2C(=O)N(C)C(=O)[C@@H]21 | -3 | 15 | 132* | -2 | -5
CCOC(=O)c1c(C)[nH]c(C(=O)N/N=C/c2ccc(Br)cc2)c1C | 17 | 17 | -1 | 2 | 13
CCOC(=O)CNC(=O)N1Cc2cc(-c3cccc(F)c3)ccc2-n2nncc2C1 | nt | nt | -2 | nt | 4
COC(=O)C1CN(CC(C)C)CCS(=O)(=O)N1Cc1ccc(C(F)(F)F)cc1 (stereo not given) | nt | nt | nt | nt | 19
CCCCOc1ccc(C2C3CN(C(=O)OCC)CC=C3C(C#N)=C(N)C2(C#N)C#N)cc1OC (stereo not given) | 37 | 7 | -2 | 33* | -14
O=C(CSc1nc2ccccc2nc1N1CCCCC1)N1CCN(C(c2ccccc2)c2ccc(Cl)cc2)CC1 (stereo not given) | nt | nt | nt | nt | 11
O=C1CS/C(=N/N=C/c2ccco2)N1Cc1ccc(F)cc1 | 0 | 38* | -1 | 1 | 11
CC(C)OC(=O)c1c(N)n(CC2CCCO2)c2nc3ccccc3nc12 (stereo not given) | 3 | 9 | 190* | -69 | -221
CCCC(=O)Nc1nnc(-c2cccc(OCC)c2)s1 | 15 | 6 | 11 | -3 | 12
O=C(Nc1ccc(Cl)cc1)Nc1nnc(-c2ccncc2)s1 | -5 | 7 | 3 | -2 | -4
CCOc1cc(C2Nc3ccccc3NC3=C2C(=O)CC(C)(C)C3)ccc1OC(C)=O (stereo not given) | 2 | 43* | 0 | 1 | -5
CCOC(=O)[C@@]12CN(C(=O)OC(C)(C)C)CC=C1N(Cc1ccc(OC)cc1)C(=O)[C@H]2CC(=O)N1CCC(c2ccccc2)CC1 | nt | nt | nt | nt | 15
CN(C)c1ccc(/C=N\NC(=O)c2ccc(Cn3cc(Cl)cn3)cc2)cc1 | 10 | 35* | 0 | -2 | 4
Cn1c(=O)n(C)c2cc(/C=N/NC(=O)c3ccc(Cl)cc3)ccc21 | -2 | 51* | 4 | 0 | 13
Cc1cccc(NC(=O)c2cc3c(s2)-c2c(C)cccc2OC3)n1 | -6 | 22 | 14 | -14 | -22
C[C@@H]1COc2cccc(F)c2S(=O)(=O)N1C | nt | nt | nt | nt | -5
N#Cc1ccc(-c2cn3c(n2)SCC3)cc1 | 8 | 4 | + | 1 | -93
Nc1nc2c(C(=O)N3CCOCC3)nnn2c2ccccc12 | -8 | 11 | 117* | nt | -30
N/C(=N\NC(=O)c1cccs1)c1cc2ccccc2oc1=O | 12 | 42* | 3 | 2 | 21
COC(=O)[C@]12C[C@H](CC(=O)NCCc3ccccc3OC)C(=O)N(Cc3ccccc3)C1=C[C@H](C(C)(C)C)O[C@@H]2C | nt | nt | nt | nt | 17
N#Cc1ccccc1N1CCN(C(=O)C2CCN(c3ncnc4c3sc3cccc(F)c34)CC2)CC1 | nt | nt | nt | nt | 0
N#CCCn1cc(C(=O)Nc2ccc([N+](=O)[O-])cc2)c(-c2ccccc2)n1 | -4 | 38* | -1 | 3 | -2
SMILES | Mtb bLac sens | GDH-TPI inh | FBA Mtb inh | RecA splice inh | CCHFV vOTU inh
CCCCCCCCCCCCCCCC[n+]1ccc(/C=N/O)cc1 | 68 | -5 | -3 | nt | 56*
Cn1cncc1C#Cc1ccc2cc(CCCO)oc(=O)c2c1 | 0 | 34* | 47* | nt | -16
Cc1cccc(Cn2cc(CN3CC(N(C)CCOC(=O)c4cc(C)cc(C)c4)CS3(=O)=O)nn2)c1 (stereo not given) | nt | nt | nt | nt | 2
C=CCCC(=O)N(Cc1ccccc1)c1ccccc1C(=O)Nc1cc(OC)ccc1OC | nt | nt | nt | nt | 10
Cc1ccc(-c2cc(C(=O)Nc3ccccc3C(N)=O)c3ccccc3n2)o1 | 67 | 12 | 3 | -6 | -3
COC(=O)[C@]12C[C@H](CC(=O)N3CCCC3)C(=O)N(Cc3ccccc3)C1=C[C@H](C(C)(C)C)O[C@@H]2C | nt | nt | nt | nt | 0
COC(=O)C[C@H]1CC[C@@H]2[C@@H](COc3ccc(NC(=O)C4CCCCC4)cc3C(=O)N2C)O1 | nt | nt | nt | nt | -6
Cc1cccn2c(=O)c(/C=C(\C#N)C(N)=O)c(N3CCN(Cc4ccc5c(c4)OCO5)CC3)nc12 | 9 | 16 | 33* | -7 | -30
Nn1c(SCC(=O)Nc2ccc(Br)cn2)nnc1-c1n[nH]c2c1CCC2 | nt | nt | nt | nt | 5
Cc1ccccc1CN1CCCCC(NC(=O)c2ccc(COc3ccccc3)cc2)C1=O (stereo not given) | nt | nt | nt | nt | 7
CC(C)[C@H]1C(=O)N2CCC[C@H]2[C@]2(O)O[C@](NC(=O)[C@@H]3C=C4c5cccc6[nH]cc(c56)C[C@H]4N(C)C3)(C(C)C)C(=O)N12 | 4 | 4 | 5 | 35* | nt
COc1ccc2nc(-c3ccccc3)cc(C(=O)N3CCC3)c2c1 | 4 | 10 | 149* | nt | -233
